Laboratory results published in article PMC3218832.

Molecular target: T1, RELB subunit;p52 subunit (Homo sapiens;Homo sapiens, UniProt Q01201;Q00653 120-401;4-332)
T1 sequence 1: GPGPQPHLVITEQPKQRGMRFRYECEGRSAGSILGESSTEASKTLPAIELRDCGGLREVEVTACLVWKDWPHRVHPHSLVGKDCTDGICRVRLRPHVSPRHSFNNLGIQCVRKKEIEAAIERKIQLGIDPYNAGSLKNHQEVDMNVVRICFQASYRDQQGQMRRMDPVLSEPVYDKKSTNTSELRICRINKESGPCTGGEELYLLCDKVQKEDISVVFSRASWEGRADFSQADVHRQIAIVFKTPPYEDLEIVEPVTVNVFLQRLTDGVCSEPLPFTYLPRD
T1 sequence 2: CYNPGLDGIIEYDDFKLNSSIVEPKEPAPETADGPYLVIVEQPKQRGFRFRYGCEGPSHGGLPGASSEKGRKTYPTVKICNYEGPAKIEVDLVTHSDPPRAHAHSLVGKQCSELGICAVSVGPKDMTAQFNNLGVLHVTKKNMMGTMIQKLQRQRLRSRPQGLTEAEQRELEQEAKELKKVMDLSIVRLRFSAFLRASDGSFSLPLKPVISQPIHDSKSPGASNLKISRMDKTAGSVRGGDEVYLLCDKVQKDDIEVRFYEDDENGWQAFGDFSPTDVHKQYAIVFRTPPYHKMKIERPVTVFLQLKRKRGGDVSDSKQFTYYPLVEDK
Assay: protein binding microarray; high values mean tight binding
Conditions: dsDNA, one strand shown

Sequence	binding signal [z-score]
CAATGTGTCCT	-0.475
CAGTTCTCCCT	1.11
AAGGTACTCCC	0.302
CAAGTTGTCCC	0.446
GGAGGTATCCC	-0.395
AAGGGAATCCC	1.57
CAATGTTCCCT	0.0791
AAATTACTCCC	-0.105
GAATTCGCCCT	-0.722
CAGAGACCCCC	0.502
CGGTGAGCCCC	0.236
CGAGATACCCC	0.921
CAGGGGATCCC	1.18
CGGGAGATCCT	0.152
GGAAATGTCCC	0.986
GAGAGTATCCC	-0.687
CAAAGGCCCCC	0.14
AGAGGTTCCCC	1.64
CGAAAAATCCT	-0.584
CGGGTAGTCCC	1.17

Sequence	binding signal [z-score]
GAGAGCCCCCC	0.733
GAAGGCGTCCC	0.216
CGATAGCTCCT	-1
AGAATGTTCCT	-0.948
AGAATCCCCCC	2.51
AGAAACGTCCT	-0.798
GAAGTAATCCT	-0.928
AGGGACGTCCT	0.709
CGAATACCCCT	1.63
CAGAGCACCCT	-0.444
AAAGACTCCCT	0.156
GAGATATCCCC	0.95
AAAGTGATCCT	-0.978
AAGAGGTTCCT	-0.585
AGGTAATTCCT	0.553
CAGGGATCCCC	1.1
CGGTGTACCCT	-0.155
AAGATGCCCCC	1.17
AAAATAACCCC	1.14

Molecular target: C-Rel subunit;p50 subunit (Homo sapiens;Homo sapiens, UniProt Q04864;P19838 1-285;7-356)
Assay: as above
Conditions: dsDNA, one strand shown

Sequence	binding signal [z-score]
CAATGTGTCCT	-0.887
CAGTTCTCCCT	0.63
AAGGTACTCCC	0.206
CAAGTTGTCCC	0.778
GGAGGTATCCC	-0.57
AAGGGAATCCC	1.02
CAATGTTCCCT	0.0457
AAATTACTCCC	0.213
GAATTCGCCCT	-0.531
CAGAGACCCCC	0.323
CGGTGAGCCCC	0.3
CGAGATACCCC	0.515
CAGGGGATCCC	0.893
CGGGAGATCCT	-0.227
GGAAATGTCCC	0.9
GAGAGTATCCC	-0.656
CAAAGGCCCCC	-0.0908
AGAGGTTCCCC	1.37
CGAAAAATCCT	-0.32
CGGGTAGTCCC	1.09

Sequence	binding signal [z-score]
GAGAGCCCCCC	0.773
GAAGGCGTCCC	-0.0533
CGATAGCTCCT	-1.65
AGAATGTTCCT	-1.17
AGAATCCCCCC	1.9
AGAAACGTCCT	-1.13
GAAGTAATCCT	-1.23
AGGGACGTCCT	0.177
CGAATACCCCT	0.876
CAGAGCACCCT	-1.15
AAAGACTCCCT	-0.0953
GAGATATCCCC	0.698
AAAGTGATCCT	-1.55
AAGAGGTTCCT	-1.22
AGGTAATTCCT	0.224
CAGGGATCCCC	1.1
CGGTGTACCCT	-0.172
AAGATGCCCCC	1.03
AAAATAACCCC	0.682
